From PubChem
Pf Dd2 growth: Plasmodium falciparum Dd2 growth inhibition | P. falciparum Dd2 growth, SYBR Green, 72 h | Potency, µM (titrated, usually from 28.9 µM), most hits filed as inhibitors | 120,000 compounds, 4.3% hits; active = well fitted inhibition curve with a large enough effect; note: nearly all actives have a fitted effect of over 65% in size
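Readout: SYBR Green fluorescence, 485 nm excitation, 535 nm emission, after ~16 h lysis at 37C. Before that, Dd2-infected red cells (2.5% hematocrit) grew 72 h with compound, 29 uM top final concentration.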
Numbers stand for hits; - = inactive; [ ] = remark or other dose. Shown is part of a subset that was picked to be rich in hits.

SMILES	Pf Dd2 growth
c1ccc(Nc2c(-c3ccccc3)nc3ncccn23)cc1	-
CCn1cc(-c2ccc(Cl)cc2)cc1C(=O)O	-
O=C(Nc1ccc(Oc2ccccc2)cc1)O[C@@H]1CO[C@H]2[C@@H]1OC[C@@H]2NS(=O)(=O)c1ccc(Cl)cc1	-
CC(=O)NC1(C)CN(Cc2ccc(-c3ccc(Oc4ccccc4)cc3)s2)C1	3.98µM
C=CCn1cc(CN2CCOC(Cc3cccc(OC)c3)C2)c(C)n1 (stereo not given)	-
CN(C)CCN(C)Cc1cn(Cc2ccccc2)nc1-c1ccc2c(c1)OCO2	10µM
COc1ccc(C(=O)N2C[C@@H](CO)[C@H](c3nc(C)no3)C2)cc1F	-
CCOc1ccc(NC(=O)Cn2c(C)cc3nc4n(c(=O)c32)CCCC4)cc1	-
CC1=C[C@@H](CNC(=O)C2CCCCC2)[C@H](C(C)C)C[C@H]1Cc1nc2ccc(C)cc2[nH]1	11µM
O=C(Nc1ccc(F)c(Cl)c1)c1cc(S(=O)(=O)N2CCCc3ccccc32)ccc1F	10µM
COc1ccc(N2CC3CCC(C2)N3C(C)=O)cc1	-
CC(C)NC(=O)c1nc(-c2ccc(Cl)cc2Cl)c2cnccn12	3.5µM
CC(C)CCN1CCCC2(C1)C(=NC1CCCC1)NC(=O)N2c1cccnc1 (stereo not given)	-
CCOC(=O)C1CCN(C(=O)c2cc3sc(C)cc3n2C)CC1	-
COc1cccc(CN2Cc3nc(-c4cn[nH]c4)ccc3OCC2=O)c1	-
CCOC(=O)c1cnc2cc(C(F)(F)F)ccc2c1Nc1cc(C)ccc1OC	-
CCc1nc2c(=O)n(CC(=O)NCc3ccc(Br)cc3)nc(C)c2s1	-
COC[C@@H]1CN(C(=O)c2cc(Cl)ccc2OC)C[C@H]1C(N)=O	-
Cn1cc(-c2cc(=O)c3ccnc(NCc4ccc(F)cc4)c3o2)cn1	-
O=C(N[C@H]1CCN2C(=O)N(c3cccc4nsnc34)C(=O)[C@@H]2C1)c1ccnc(Cl)c1	-
COc1ccccc1C(=O)N[C@H]1[C@H](O)[C@H](O)C[C@@H]1c1ccc(C(F)(F)F)cc1	-
CC(NC(=O)c1ccc2cccc(F)c2n1)c1ccccc1-n1cccn1 (stereo not given)	-
CCCC(=O)N1C2CCCC1CC(=O)C2	-
CNC(=O)Nc1ccc(C2(C(=O)NCc3ccco3)CCC2)cc1	-
CC(C)C1=NOC2(CCN(C(=O)c3ccc(Cl)cc3)CC2)C1	-
SMILES	Pf Dd2 growth
COc1cccc(NC(=O)Cn2nc3n(c2=O)CCCCC3)c1	-
CCN(CC)Cc1nc(C2(O)CCN(C)CC2)cs1	-
Cc1ccc(S(=O)(=O)N2CCC3(CC2)SCC(=O)N3Cc2ccco2)cc1	-
Cn1nnnc1C1CCCN(C(=O)c2cccc(F)c2)C1 (stereo not given)	-
Cc1noc(C)c1CC(=O)NCC1Cn2cccc2C(=O)N1C (stereo not given)	-
CC1=C[C@@H](CO)[C@H](C(C)C)C[C@H]1Cc1nnc(-c2ccc(N(C)C)cc2)o1	2µM
Cc1nc(-c2c3n(c(=O)n(Cc4ccccc4C(F)(F)F)c2=O)CCCCC3)no1	-
COc1ccc(-n2c3c(cc(-c4nc(-c5ccc(Cl)cc5)cs4)c2=O)C(=O)CC(C)(C)C3)cc1Cl	-
Cn1cnc(C(=O)N[C@@H]2CN(c3ncccn3)C[C@H]2CO)c1	-
COc1ccc(Cl)cc1C(=O)Nc1ccc(-c2nnc3n2CCCCC3)cc1	-
COc1ccc(C)cc1Nc1c2c(nc3nc(-c4cccs4)nn13)CCCC2	-[0.594 µM]
COc1ccc(Nc2c3c(nc4ccc(NC(=O)/C=C/c5cc(OC)c(OC)c(OC)c5)cc24)CCCC3)cc1OC	2.5µM
CNC(=O)CCn1ncc2cc(OC3CCc4cccc(-c5cccc(F)c5)c43)ccc21 (stereo not given)	-
O=C(Nc1cc(-c2nc3cc(Cl)ccc3o2)ccc1Cl)c1cc([N+](=O)[O-])ccc1N1CCOCC1	-
Cc1cc(C)c(CN2CCCC23Cc2ccccc2CNC3=O)c(C)c1 (stereo not given)	-
Cn1ccc(C(=O)N[C@@H]2COCC[C@H]2Oc2ccc(CO)cc2)cc1=O	-
O=C1CCN(C(=O)[C@@H](Cc2ccccc2)NS(=O)(=O)c2ccc3c(c2)CCC3)CCOCCN1	-
O=C(Nc1ccc(Cl)cc1)N1CCCC(c2nn(-c3ccc(Cl)cc3)c(=O)[nH]2)C1 (stereo not given)	-
O=C(c1ccccc1)N1CCC2(C1)C(=O)N(Cc1ccccc1)c1ccccc12 (stereo not given)	-
CCN1c2cc(C(=O)NCc3ccccc3C)ccc2C(=O)N2CCCCCC21 (stereo not given)	6.3µM
CCN1c2cc(C(=O)Nc3ccc(SC)cc3)ccc2C(=O)N2CCCCC21 (stereo not given)	-
COc1ccc(C2(C(=O)N3CCC4(CC3)N(C)C(=O)CS4(=O)=O)CC2)cc1	-
Cc1cc(Cn2cc3c4c(cccc42)[C@H](CC(C)C)N[C@H](C(=O)NCCN(C)C)C3)no1	7.94µM
COCCO[C@H]1C(=O)N(C2CCN(C(=O)c3ccncc3)CC2)[C@H]1c1ccncc1	-
Cn1ccnc1CN1CCCC(NC(=O)c2ccc3c(c2)CCCO3)CC1 (stereo not given)	-
SMILES	Pf Dd2 growth
Cc1ccc(C)c(NC(=O)CCc2nc(-c3ccc(C(C)(C)C)cc3)no2)c1	-
O=S1(=O)CCCN1C1CCN(Cc2cccc3ccccc23)CC1	-
COCCc1noc(C2CN(C(=O)C3CCOC3)C2)n1 (stereo not given)	-
CC(=O)Nc1ccc(CN2CCc3nc(C(C)C)nc(-c4ccc(Cl)cc4)c3CC2)cc1	1.12µM
O=C(CN1C(=O)NC2(CCS(=O)(=O)CC2)C1=O)Nc1ccc(Cl)cc1F	-
O=C(CC(c1cccc(O)c1)c1ccccc1Cl)NCc1cccnc1 (stereo not given)	-
CCC1(N2CCN(C(=O)c3ccc(F)c(Cl)c3)CC2)CCN(S(C)(=O)=O)C1 (stereo not given)	-
COCc1cc(=O)n(CC(=O)Nc2cccc(C)c2)c(N2CCOCC2)n1	-
Cc1ccc(NC(=O)C2CCC(CNS(=O)(=O)c3cccc4nsnc34)CC2)c(C)c1 (stereo not given)	-
COc1ccc(CC(=O)N2CC(=O)N(c3ccc(Cl)cc3)CC2C)cc1 (stereo not given)	-
Cc1occc1C(=O)N[C@@H]1CN(S(C)(=O)=O)C[C@H]1CN(C)C	-
CC1=C[C@@H](CNCCN(C)C)[C@H](C(C)C)C[C@H]1Cc1nnc(C)o1	-
COc1cccc(CN2CC(Oc3ccccc3C(=O)NC3CC3)C2)n1	4µM
CCOc1ccc(C(=O)N(C)C2CCc3nnc(C)n3CC2)cc1OCC (stereo not given)	-
Cc1cc(C)cc(Oc2coc3c(CN4CCN(C)CC4)c(O)ccc3c2=O)c1	-
Nc1nc2c(c(C(=O)N[C@H](c3ccccn3)C3CC(O)C3)n1)CCCC2 (stereo not given in full)	-
O=c1n(-c2ccc(F)cc2F)nc2n1CCN(Cc1cccc3ccccc13)C2	-
Cc1nc2scc(CC(=O)NCc3ccco3)n2c(=O)c1-c1cc(C)n(-c2cccc(F)c2)n1	-
